# According to PubChem BioAssay AID463173 (ICCB-Longwood Screening Facility, Harvard Medical School, 2010):
# Out of some 52,000 compounds screened, about 4,300 (8.3%) were called active. What follows is part of a selection rich in actives, with near analogues and random picks from the rest. Values without a mark were called inactive. Rule as the data show it: active = survival mostly below about 52% (no sharp cut-off); inactive = mostly above about 56%.
# Test system: DeltatarO mutant
# Assay: S. aureus survival, RN4220 and DeltatarO strains – OD600, teichoic acid synthesis inhibitors, primary screen (AID 463173)
# Details: S. aureus RN4220 wild type/DeltatarO growth, OD600, 18 h, hits give low values, screened at 18.75 µg/mL (by protocol)
row,SMILES,survival
1,COc1ccc(C(=O)Nc2ccc3nc4n(c(=O)c3c2)CCCCC4)cc1OC,91%
2,CCC(Oc1ccccc1F)C(=O)N1CCC(c2nc3ccccc3s2)CC1 (stereo not given),2% (active)
3,CCc1ccc(NC(=O)N(Cc2c[nH]c3ccccc23)C2CCCCC2)cc1,84%
4,Cc1ccc(-c2nc3cc(NC(=O)c4cc5ccccc5o4)ccc3o2)cc1,72%
5,CC1=C(C(=O)Nc2ccccc2C)C(c2ccco2)n2ncnc2N1 (stereo not given),101%
6,O=C(/C=C/c1ccco1)NC(=S)NC1CCCCC1,115%
7,CCOc1ccc(-c2csc(/C(C#N)=C/c3ccc(Br)cc3)n2)cc1,55%
8,O=C(CSc1oc(-c2ccco2)nc1S(=O)(=O)c1ccc(Br)cc1)c1ccccc1,47% (active)
9,Cc1cc2c(cc1S(=O)(=O)N(CCN(C)C)Cc1ccccc1)OCC(=O)N2,102%
10,Cc1ccc(-n2nc(C(=O)N3CCN(c4ccccc4)CC3)c(=O)n(C)c2=O)cc1,124%
11,Cc1ccccc1NC(=O)CCNC(=O)Cn1ccc2ccccc2c1=O,70%
12,COc1cccc(CNC(=O)c2cc3c(s2)-c2c(C)cccc2OC3)c1,68%
13,CCOC(=O)c1c(C)[nH]c(CCC(=O)NC(C)c2ccccc2)c1C (stereo not given),94%
14,Cc1ccc(-n2ncc(C(=O)Nc3ccc4c(c3)OCO4)c2C2CCN(C(=O)OC(C)(C)C)CC2)cc1,79%
15,Cc1ccc(S(=O)(=O)NCc2nc3cccnc3n2Cc2ccccc2Cl)c(C)c1,89%
16,Cc1ccc(COc2ccc3oc(-c4ccccc4)c(C(=O)O)c3c2)cc1,34% (active)
17,COc1ccc(CCNC(=O)c2cc(Sc3cccc(Cl)c3)nc3ccccc23)cc1OC,89%
18,COc1ccc(C)cc1NC(=O)C1COc2ccccc2C1 (stereo not given),83%
19,Cc1cccc(C(=O)Nc2c3c(nn2-c2ccc(Cl)cc2)CS(=O)(=O)C3)c1,74%
20,Cc1ccc(C)c(NC(=O)CCn2nc(C)c3c(C)n(-c4ccccc4)nc3c2=O)c1,37% (active)
21,Cc1ccc2c(c1)CC(C)N2S(=O)(=O)c1nnc(NC(=O)C(C)C)s1 (stereo not given),58%
22,CCOc1ccc(CCNC(=O)c2cnc3sc(N4CCC(C)CC4)nn3c2=O)cc1,84%
23,COc1ccc(S(=O)(=O)N2CCN(Cc3nc4ccc(C)cc4o3)CC2)cc1,84%
24,COc1ccc(NC(=O)CC2NCCNC2=O)c(OC)c1 (stereo not given),77%

row,SMILES,survival
1,COc1cc(C2CC(=O)Nc3ccc4ccccc4c32)ccc1OC(=O)C(C)C (stereo not given),67%
2,CNC(=O)C1CCC(Cn2c(=O)c3sccc3n(CC(=O)Nc3ccccc3)c2=O)CC1 (stereo not given),75%
3,Cc1cc(C)c(NC(=O)c2nc3ccccc3nc2N2CCCCC2)c(C)c1,90%
4,COc1ccc(CN(Cc2ccco2)c2cnc(S(C)(=O)=O)nc2C(=O)Nc2ccc(C)cc2C)cc1,48%
5,Cc1ccc(-c2cn3c(n2)sc2cc(C(=O)NCc4cccs4)ccc23)cc1,78%
6,O=C(NCCCc1ccccc1)c1ccc2c(c1)sc1nc(-c3ccc(F)cc3)cn12,44% (active)
7,Cc1ccccc1NC(=O)CSc1cn(CC(=O)N(C(C)C)C(C)C)c2ccccc12,54%
8,Cc1ccc(NC(=O)c2cnc(N3CCCC3)nc2C)cc1F,89%
9,CCc1ccc(S(=O)(=O)Nc2ccc3oc(C)c(C(=O)OCCOC)c3c2)cc1,32% (active)
10,COc1ccc(-c2nc3c(C#N)c[nH]n3c2NC2CCCC2)cc1,56%
11,CCCCCOC(=O)CSc1nc2sc3c(c2c(=O)n1Cc1ccccc1)CC(C)(C)OC3,41% (active)
12,COc1ccc(-c2nc3scc(CCNC(=O)Cc4ccc(F)cc4)n3n2)cc1,95%
13,CCN(Cc1ccccc1)C(=O)Cn1c(=O)n(-c2ccc(Cl)cc2)c(=O)c2c(C)c(C)sc21,76%
14,Cc1ccc2c(c1)cc(C(=O)Nc1ccc(F)cc1F)n2C,106%
15,O=c1n(Cc2ccc([N+](=O)[O-])cc2)c2ccccc2c2nc(-c3ccccc3)nn12,129%
16,COc1ccccc1C(=O)Nc1nnc2n1CCS2,69%
17,COc1cccc(-c2[nH]c3c(c2-c2c(-n4cccc4)n(C)c(=O)[nH]c2=O)c(=O)[nH]c(=O)n3C)c1,63% (active)
18,COCCN(Cc1ccc(C)c(Br)c1)S(=O)(=O)c1ccc2[nH]c(=O)ccc2c1,20% (active)
19,CCOC(=O)c1c(C)oc2nc(C)nc(Nc3ccc(CC)cc3)c12,115%
20,COc1cc(Nc2nc3ccccc3c3nnc(C)n23)cc(OC)c1,37% (active)
21,Cc1ccc2c(c1)c1c3n2CCN(C(=O)c2ccc(C(F)(F)F)cc2)C3CCC1 (stereo not given),44%
22,O=C(NC1CCCCC1)N(Cc1ccccc1)Cc1cc2cc3c(cc2[nH]c1=O)OCCO3,52%
23,Cc1ccc2onc(CNC(=O)Nc3cc(F)ccc3F)c2c1,49%
24,CCOC(=O)c1cccc(NC(=O)N2CCOCC2)c1,80%

row,SMILES,survival
1,COC(=O)c1c(NC(=O)COc2ccc(C(C)C)cc2)sc2c1CCCC2,47%
2,CCCCn1cc(S(=O)(=O)c2ccc(CC)cc2)c(=O)c2cc(F)c(N3CCCC(C)C3)cc21 (stereo not given),115%
3,CCN(c1ccccc1)C(CNS(=O)(=O)c1ccccc1)c1ccccc1 (stereo not given),71%
4,O=c1oc2ccccc2c(O)c1CN1CCCCC1,25% (active)
5,COc1ccccc1CNC(=O)CSc1ncc2c(n1)-c1cc(Cl)ccc1N(Cc1ccccc1)S2(=O)=O,80%
6,CCc1ccc(Nc2ncnc3sc4c(c23)CCCC4)cc1,72%
7,COc1ccccc1C(=O)Nc1cc2c(cc1N1CCCC1)n(C)c(=O)c(=O)n2C,89%
8,CC(C)Oc1ccc(CNC(=O)c2ccc3c(c2)N(C)C(=O)C2CCCCN32)cc1 (stereo not given),37% (active)
9,COCCNC(=O)C(=O)NCC(c1cccnc1)N1CCN(c2ccccc2F)CC1 (stereo not given),70%
10,CC1CCc2c(sc(NC(=O)CCCOc3ccccc3)c2C(N)=O)C1 (stereo not given),78%
11,Cc1ccc(CNc2ncnc3c2nnn3C)cc1,58%
12,O=C(NCc1ccco1)C1C2C3CCC(C3)C12 (stereo not given),77%
13,O=S(=O)(Nc1ccc2nc(-c3ccc(F)cc3)oc2c1)c1ccccc1,32% (active)
14,Cc1ccc(Sc2c(C(=O)NCc3ccccc3C)[nH]c3ccccc23)cc1,77%
15,CC(=O)N1CCc2c(sc(NC(=O)CSc3ccccc3)c2-c2nc3ccccc3s2)C1,109%
16,Cc1ccc(NC(=O)CCn2c(=O)c3cccn3c3ccccc32)c(Cl)c1,57%
17,COc1ccc(/C=C/C(=O)Nc2sc3c(c2C(N)=O)CCCC3)cc1,58%
18,COc1ccc(-c2nc3ccccc3o2)cc1N,72%
19,O=C(NCc1ccc(F)cc1)c1cc2c(s1)-c1ccccc1SC2,45% (active)
20,Cc1ccc(OCCn2c(COc3ccc(Cl)cc3)nc3ccccc32)cc1,65%
21,CCOC(=O)c1ccc(NC(=O)C(C)N(c2ccc(OCC)cc2)S(C)(=O)=O)cc1 (stereo not given),62%
22,COc1ccc(-c2nc3ccccc3o2)cc1NC(=O)COc1c(C)cc(Cl)cc1Cl,67%
23,COc1cc(NC(=O)CSc2nc3nc(C)c(Cc4ccccc4)c(C)n3n2)cc(OC)c1,112%
24,Cc1cccc(-c2nc(CSCC(=O)N3CCN(c4ccccc4)CC3)c(C)o2)c1,17% (active)

row,SMILES,survival
1,Cc1ccc(-c2nn(CC(=O)NCc3ccccc3)c3c2cnc2ccc(F)cc23)cc1C,75%
2,Cc1ccc(C2Nc3ccccc3-n3c(-c4ccccc4)c4c(=O)n(C)c(=O)n(C)c4c32)cc1 (stereo not given),41% (active)
3,C=CCn1c(O)c(CN2CCOCC2)c(C)c(C#N)c1=O,89%
4,Cc1ccc(C(=O)Nc2ccc(C(=O)OCc3cc(=O)n4c5c(sc4n3)CCCC5)cc2)cc1,83%
5,Cc1ccc(-c2nc3ccccc3o2)cc1NC(=O)Cc1ccc(Cl)cc1,73%
6,CCCCN(CCCC)c1ncnc2c1cnn2-c1cccc(C)c1,74%
7,Sc1ccc2oc3ccc(S)cc3c2c1,93%
8,O=C(NC1CCS(=O)(=O)C1)Sc1ccccc1 (stereo not given),96%
9,COc1cc(CN(C(=O)c2ccc(C)cc2)c2ccccn2)cc(OC)c1OC,78%
10,O=C(NCCSc1c(-c2ccc(Cl)cc2)[nH]c2ccccc12)c1ccc(S(=O)(=O)N2CCOCC2)cc1,68%
11,CCOc1cc(C#N)c(NC(=O)c2ccc(OC)c(S(=O)(=O)N3CCCC3)c2)cc1OCC,52%
12,Cc1cccc(CCNc2ncnc3onc(-c4ccc(Cl)cc4)c23)c1,33% (active)
13,COc1ccc(-n2ccnc(NCc3ccccc3OC)c2=O)cc1,89%
14,COc1cc2c(cc1OC)C(c1cccc(Cl)c1)CC(=O)N2 (stereo not given),63%
15,Cc1nc(-n2nc(C)c(CCC(C)C)c2C)sc1C(=O)Nc1cccc(Cl)c1C,56% (active)
16,Cc1ccccc1OCC(=O)Nc1nnc(S(=O)(=O)N(C)c2ccccc2)s1,67%
17,O=C(COCc1cc(-c2ccco2)on1)Nc1ccc(OC(F)(F)F)cc1,92%
18,COc1ccccc1Nc1cc(C(=O)NCc2cccs2)c2ccccc2n1,73%
19,CCOC(=O)CN1C(C(=O)c2ccccc2)=C(OC(=O)c2ccccc2)c2ccccc2S1(=O)=O,56%
20,O=C(CCS(=O)(=O)c1ccc(Br)s1)Nc1c(F)cccc1F,128%
21,CC(=O)Nc1ccc(Nc2nc3ccc(Cl)cc3n3cnnc23)cc1,99%
22,CC(C)n1nnnc1SCC(=O)c1ccc2c(c1)OCCO2,87%
23,Clc1ccccc1N1CCN(c2ncnc3c2c(-c2ccccc2)cn3-c2ccccc2)CC1,80%
